Reference: PubChem BioAssay
“And” between values parts separate entries of the source, which are not always exact repeats. Equal values may be shown once. The source made the active and inactive calls.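 How the source made its calls: active means inhibition at or above 50% relative to wild type and mutant plate controls; inactive means inhibition below 50%.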

experiment: loss of swimming-algae plug formation – whole organism, Chlamydomonas reinhardtii, WT vs cilia-less mutant, absorbance, 96-well, primary screen (AID 463189); conditions: Chlamydomonas reinhardtii gravitaxis, OD600 absorbance, 2 days; at 10 µM; hits give high values;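 further: 0% = wild type cc124 cells in DMSO and 100% = ciliumless bld1 mutant cells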

SMILES	inhibition
C[C@@H]1O[C@H](C[N+](C)(C)C)CS1	4.65% (inactive)
CCCN1CCC[C@@H](c2cccc(O)c2)C1	0.338% (inactive)
CC(=O)OCC1=C(C(=O)[O-])N2C(=O)[C@@H](NC(=O)CCC[C@@H](N)C(=O)[O-])[C@H]2SC1.[Zn+2]	3.46% (inactive)
C[N+]1(C)C2CCC1CC(OC(=O)c1c[nH]c3ccccc13)C2 (stereo not drawn)	8.92% (inactive)
NC(Cc1ccc(N(CCCl)CCCl)cc1)C(=O)O (stereo not drawn)	3.86% (inactive)
CN1C2CCC1CC(OC(c1ccccc1)c1ccc(Cl)cc1)C2 (stereo not drawn)	11.8% (inactive)
O=P1(N(CCCl)CCCl)NCCCO1 (stereo not drawn)	-0.869% (inactive)
CCNC(=O)[C@H]1O[C@@H](n2cnc3c(N)ncnc32)C(O)[C@H]1O (stereo partly drawn)	-1.46% (inactive)
CN1CCC(c2c[nH]c3ccc(O)cc23)CC1	4.07% (inactive)
C[Se]C[C@H](N)C(=O)O	1.72% (inactive)
Cc1[nH]c2ccc(O)cc2c1CCN	5.71% (inactive)
Clc1ccc(C(c2ccc(Cl)cc2)n2cc[n+](CC(OCc3ccc(Cl)cc3Cl)c3ccc(Cl)cc3Cl)c2)cc1 (stereo not drawn)	133% (active)
C#CCOC(=O)C1=CCCN(C)C1	6.87% (inactive)
CC(N)Cc1c[nH]c2ccc(O)cc12 (stereo not drawn)	7.26% (inactive)
CCCN(CCC)[C@@H]1CCc2c(F)ccc(O)c2C1	-5.24% (inactive)
CC(=O)NCCc1c[nH]c2ccccc12	7.09% (inactive)
C=CCN1CCC2(C)c3cc(O)ccc3CC1C2C (stereo not drawn)	0.366% (inactive)
COc1cc(C[C@@H](C)N)c(OC)cc1I	-7.2% (inactive)
C[C@@H](N)Cc1cnc[nH]1	-0.522% (inactive)

SMILES	inhibition
Nc1ccc(CCN2CCN(c3cccc(C(F)(F)F)c3)CC2)cc1	40.5% (inactive)
NC(CCCCCP(=O)(O)O)C(=O)O (stereo not drawn)	-3.46% (inactive)
CC(C)(C)c1cc(C=C(C#N)C#N)cc(C(C)(C)C)c1O	1.13% (inactive)
NC(=O)c1cc(N2CC2)c([N+](=O)[O-])cc1[N+](=O)[O-]	-4% (inactive)
C=C(C)[C@H]1CN[C@H](C(=O)O)[C@H]1CC(=O)O	-2.25% (inactive)
COc1cc(CC(C)N)c(OC)cc1I (stereo not drawn)	-7.42% (inactive)
C[C@]12CCC3C(CC[C@H]4C[C@H](O)CC[C@]34C)C1CC[C@@H]2C(=O)CO (stereo partly drawn)	4.52% (inactive)
CCC1(C2=NCCN2)Cc2ccccc2O1 (stereo not drawn)	-5.93% (inactive)
CC(Cc1ccc(O)cc1)NCC(O)c1cc(O)cc(O)c1 (stereo not drawn)	1.02% (inactive)
CC(C)CC(NP(=O)(O)O[C@@H]1O[C@@H](C)[C@H](O)[C@@H](O)[C@H]1O)C(=O)NC(Cc1c[nH]c2ccccc12)C(=O)O (stereo partly drawn)	5.76% (inactive)
CN1CCc2cc(O)cc3c2[C@H]1Cc1ccc(O)c(O)c1-3	-0.305% (inactive)
CCCCCCCCCCCCCC(=O)O[C@@H]1[C@@H](C)[C@@]2(O)[C@@H](C=C(CO)C[C@@]3(O)C(=O)C(C)=C[C@@H]23)C2C(C)(C)[C@@]21OC(C)=O (stereo partly drawn)	-13.4% (inactive)
C[N+]1(C)C2CCC1CC(OC(=O)C(CO)c1ccccc1)C2 (stereo not drawn)	-0.808% (inactive) and 1.27% (inactive)
C[C@@H]1O[C@@H](O[C@H]2C[C@@H](O)[C@]3(CO)[C@H]4[C@H](O)C[C@]5(C)[C@@H](C6=CC(=O)OC6)CC[C@]5(O)[C@@H]4CC[C@]3(O)C2)[C@H](O)[C@H](O)[C@H]1O	6.79% (inactive)
CN(C(=O)Cc1ccc(Cl)c(Cl)c1)C(CN1CCCC1)c1cccc(OCC(=O)O)c1 (stereo not drawn)	4.68% (inactive)
O=C(O)[C@@H]1CCN1	2.04% (inactive)
COC(=O)[C@@H](N)CCCN=C(N)N[N+](=O)[O-]	-4.62% (inactive)
CO[C@H]1CC=C2CCN3CCC4=C(CC(=O)OC4)[C@]23C1	0.879% (inactive)
CCCn1c(=O)c2[nH]c(C3CCCC3)nc2n(CCCOC(=O)c2ccc(S(=O)(=O)F)cc2)c1=O	0.089% (inactive)
